Shown is part of a subset that was picked to be rich in hits.
EZH2 inh = blocks human EZH2/PRC2 H3K27 methylation; Q15910; DELFIA TRF, 1 h; inhibition, % at 12.5 µM; 57,000 compounds, 0.35% hits;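 active = mean inhibition of replicates at least 50% and every single replicate also reaching 50%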;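 also: dimethyl H3K27 on biotinylated H3 21-44 peptide detected by antibody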
Target sequence (Q15910 whole entry, looked up): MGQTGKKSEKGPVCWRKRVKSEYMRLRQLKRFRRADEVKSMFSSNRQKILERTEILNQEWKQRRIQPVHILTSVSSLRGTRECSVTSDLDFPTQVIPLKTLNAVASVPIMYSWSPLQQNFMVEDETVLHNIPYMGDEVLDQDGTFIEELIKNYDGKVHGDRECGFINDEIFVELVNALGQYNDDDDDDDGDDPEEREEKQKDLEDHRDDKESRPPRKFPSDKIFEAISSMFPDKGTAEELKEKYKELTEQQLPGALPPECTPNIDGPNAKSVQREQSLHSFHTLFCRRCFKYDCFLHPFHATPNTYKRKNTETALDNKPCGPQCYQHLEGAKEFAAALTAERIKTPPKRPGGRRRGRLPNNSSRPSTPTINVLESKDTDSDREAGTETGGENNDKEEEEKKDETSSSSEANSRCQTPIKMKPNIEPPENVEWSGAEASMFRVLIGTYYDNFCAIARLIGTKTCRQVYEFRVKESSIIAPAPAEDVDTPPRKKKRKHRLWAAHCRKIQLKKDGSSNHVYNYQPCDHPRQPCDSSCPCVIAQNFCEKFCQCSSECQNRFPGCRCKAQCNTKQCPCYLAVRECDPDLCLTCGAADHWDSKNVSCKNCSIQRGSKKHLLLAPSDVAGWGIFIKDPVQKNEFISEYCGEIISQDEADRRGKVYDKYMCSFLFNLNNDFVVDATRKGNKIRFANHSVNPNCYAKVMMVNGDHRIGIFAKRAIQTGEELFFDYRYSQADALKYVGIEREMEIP
Large screens that a line does not name were inactive.

CCN(CC(=O)Nc1ccc(I)cc1)S(=O)(=O)c1ccc2ccccc2c1	none
O=c1c(O)c(-c2ccc(O)c(O)c2)oc2cc(O)cc(O)c12	EZH2 inh 62
Cc1n[nH]c(C)c1C(=O)CC1(O)C(=O)Nc2ccc(Br)cc21 (stereo not given)	none
C[C@H](CO)N1C[C@H](C)[C@H](CN(C)Cc2ccc(Cl)c(Cl)c2)Oc2ccc(NC(=O)CCCCCC(=O)Nc3ccccc3N)cc2CC1=O	none
O=C(CCCCC(=O)N/N=C/c1ccccc1C(=O)O)NO	none
Clc1ccc(CSc2nnc(-c3ccco3)n2Cc2ccco2)c(Cl)c1	none
Cc1ccc2c(CC(=O)Nc3cccc([N+](=O)[O-])c3)coc2c1C	EZH2 inh 51
O=c1c(O[C@@H]2O[C@H](CO)[C@H](O)[C@H](O)[C@H]2O)c(-c2ccc(O)cc2)oc2cc(O)cc(O)c12	none
O=c1c(OC2OCC(O)C(O)C2O)c(-c2ccc(O)c(O)c2)oc2cc(O)cc(O)c12 (stereo not given)	EZH2 inh 99
COc1cc(-c2oc3cc(O)cc(O)c3c(=O)c2O[C@@H]2O[C@H](CO)[C@@H](O)[C@H](O)[C@H]2O)ccc1O[C@@H]1O[C@H](CO)[C@@H](O)[C@H](O)[C@H]1O	none
COc1cc(OC)c(OC)cc1CN1CCN(Cc2ccccn2)CC1	none
O=c1c(O[C@@H]2OC[C@H](O)[C@H](O)[C@H]2O)c(-c2ccc(O)cc2)oc2cc(O)cc(O)c12	EZH2 inh 100
COc1ccc(OC)c(NC(=O)COc2cc(C)cc(C)c2C)c1	none
C[C@@H]1CN([C@@H](C)CO)C(=O)c2cc(C#CC3CCCC3)cnc2O[C@@H]1CN(C)S(=O)(=O)c1cccc(F)c1	none
CC1=CCC2C(=O)N(c3ccc(C4CCCCC4)cc3)C(=O)C2C1 (stereo not given)	none
C[C@@H]1CN([C@@H](C)CO)C(=O)c2cc(NC(=O)c3ccccc3)ccc2O[C@@H](C)CCCCO[C@H]1CN(C)C(=O)c1ccccc1	none
O=C1C[C@@H](c2ccc(O)c(O)c2)Oc2cc(O[C@@H]3O[C@H](CO)[C@@H](O)[C@H](O)[C@H]3O)cc(O)c21	none
COc1ccc(Cl)cc1NC(=O)C(C)N(c1ccc(C)cc1)S(C)(=O)=O (stereo not given)	none
O=C(C[C@H]1CC[C@@H](NC(=O)c2cccnc2)[C@@H](CO)O1)NCCN1CCCCC1	none
O=[N+]([O-])c1ccccc1OCCCCSc1ncccn1	none
COc1ccc(OCc2nc3ccccc3n2Cc2c(F)cccc2Cl)cc1	none
COc1ccc(/C=C2/SC(=S)NC2=O)cc1COc1ccc(F)cc1F	EZH2 inh 92
C=CCOc1ccccc1/C=N/NC(=O)CCCCC(=O)NO	none
C[C@H](CO)N1C[C@H](C)[C@H](CN(C)S(C)(=O)=O)Oc2ncc(/C=C/c3ccccc3)cc2C1=O	none
COc1cc(O)c2c(=O)c(OC3OC(CO[C@@H]4O[C@@H](C)[C@H](O)[C@@H](O[C@@H]5O[C@@H](C)[C@H](O)[C@@H](O)[C@H]5O)[C@H]4O)C(O)C(O)C3O)c(-c3ccc(O)cc3)oc2c1 (stereo not given in full)	none
COc1c(OC)c(O)c2c(=O)c(O)c(-c3ccccc3)oc2c1OC	none
CSCC(NS(=O)(=O)c1ccc(Br)cc1)C(=O)O (stereo not given)	none
CCC(=O)N1C[C@H](C)[C@H](OC)CN(C)C(=O)c2cc(NC(=O)c3ccccc3)ccc2OC[C@@H]1C	none
C[C@H]1CN([C@@H](C)CO)C(=O)c2cc(NC(=O)CCN3CCOCC3)ccc2O[C@H]1CN(C)Cc1ccc(C(=O)Nc2ccccc2N)cc1	none
COC(=O)c1ccccc1NC(=O)NCc1ccc(C(=O)O)cc1	none
CO[C@@H]1CN(C)C(=O)c2ccc(NS(=O)(=O)c3cccc(F)c3)cc2OC[C@@H](C)N(Cc2cc(F)ccc2F)C[C@H]1C	none
Cc1cccc(N=C2NC(=O)/C(=C/c3ccc(F)cc3)S2)c1C	none
O=C(Nc1ccc2c(c1)[C@@H]1C[C@@H](CC(=O)N3CCCCC3)O[C@@H](CO)[C@@H]1O2)C1CCOCC1	none
NC(=O)CSc1nc2ccccc2n1Cc1ccccc1F	none
O=C(C[C@@H]1C=C[C@H](NC(=O)Nc2ccccc2)[C@@H](CO)O1)NCc1cccc(F)c1	none
Cc1ccc(C)c(OCCCCSc2ncccn2)c1Cl	EZH2 inh 56
O=C(C[C@H]1C[C@H]2c3cc(NC(=O)NC4CCCCC4)ccc3O[C@H]2[C@@H](CO)O1)NCc1ccccc1	none
O=C(NCc1cc2ccccc2[nH]1)c1cc(-c2ccccn2)nc2ccc(Br)cc12	none
CCC(=O)N1C[C@H](C)[C@H](OC)CN(C)C(=O)c2ccc(NC(=O)c3ccccc3)cc2OC[C@@H]1C	none
Fc1ccccc1CSc1nnc(-c2cnccn2)n1Cc1ccco1	none
Cc1ccc(/C=C/c2ccc(=O)n(Cc3ccccc3Cl)n2)cc1	EZH2 inh 70
COc1ccc(OCc2nc3ccccc3n2Cc2ccccc2F)cc1	EZH2 inh 58
Cc1cc(C)c(S(=O)(=O)N(C)CC(=O)Nc2cccc([N+](=O)[O-])c2)c(C)c1	none
Cc1ccc(=O)n(-c2ccccc2)c1	none
Fc1ccccc1-c1nnc(SCc2ccc(Br)cc2)n1Cc1ccco1	EZH2 inh 79
C[C@@H]1CN([C@@H](C)CO)C(=O)Cc2cc(NC(=O)CCN3CCOCC3)ccc2O[C@H]1CN(C)Cc1ccccc1	none
CO[C@H]1CC[C@H]2CCOc3c(C#N)cccc3C(=O)N(C)CC3(CCCCC3)CC(=O)N(C)C[C@H]1O2	none
O=c1c(-c2ccc(O)cc2)coc2cc(O)cc(O)c12	none
CC(C)CC#Cc1ccc2c(c1)O[C@H](CN(C)C(=O)c1ccccc1F)[C@@H](C)CN([C@H](C)CO)S2(=O)=O	none
CN(C)C(=O)C[C@H]1C[C@H]2c3cc(NC(=O)c4ccc5c(c4)OCO5)ccc3O[C@H]2[C@@H](CO)O1	none
COc1ccc(C2OCC3C2CO[C@H]3c2ccc(OC)c(OC)c2)cc1OC (stereo not given in full)	none
CN(C)CC(=O)Nc1ccc2c(c1)[C@H]1C[C@H](CC(=O)N3CCc4ccccc4C3)O[C@@H](CO)[C@H]1O2	none
CO[C@@H]1CN(C)C(=O)c2ccc(NS(=O)(=O)c3cccc(F)c3)cc2OC[C@H](C)N(Cc2cc(F)ccc2F)C[C@@H]1C	EZH2 inh 54
CCCc1ccc(-c2cc(C(=O)NCc3cnn(C)c3)c3ccccc3n2)cc1	none
CC(C)COC(=O)N(C)C[C@@H]1OCc2ccccc2-c2c(n(C)c3ccccc23)C(=O)N([C@@H](C)CO)C[C@@H]1C	none
Cc1ccc([N+](=O)[O-])c(OCCCSc2ncccn2)c1	none
Cc1ccc2c(CC(=O)NCc3ccco3)coc2c1C	none
CO[C@@H]1CN(C)C(=O)c2ccc(NS(C)(=O)=O)cc2OC[C@@H](C)NC[C@@H]1C	none
Cc1nn(Cc2ccccc2Cl)c(C)c1NC(=O)C1CC(c2ccc(Cl)cc2)=NO1 (stereo not given)	none
Cc1cc(Cl)cc(Br)c1OCCCSc1ncccn1	EZH2 inh 62
CCS(=O)(=O)Nc1ccc2c(c1)C(=O)N(C)C[C@H](OC)[C@@H](C)CN(C)[C@H](C)CO2	none
O=c1c(O[C@@H]2OC[C@H](O)[C@H](O)[C@H]2O)c(-c2ccc(O)c(O)c2)oc2cc(O)cc(O)c12	EZH2 inh 69
CO[C@@H]1CN(C)C(=O)c2ccc(NS(=O)(=O)c3cccc(F)c3)cc2OC[C@@H](C)N(Cc2cc(F)ccc2F)C[C@@H]1C	none
COc1cccc(NC(=O)CC2NC3CCCCC3NC2=O)c1 (stereo not given)	none
O=C(C[C@H]1C[C@H]2c3cc(NC(=O)Nc4ccc(C(F)(F)F)cc4)ccc3O[C@H]2[C@H](CO)O1)NCCc1ccccc1	none
Clc1ccc(OCCCCSc2ncccn2)cc1	none

High-throughput results as filed in PubChem BioAssay.
